Assay outcomes (PubChem BioAssay)
Rows were chosen to be rich in hits. Some 7.5% of all compounds tested hit in one or more screens of this group.
VACV Venus inh: vaccinia inhibition (Venus reporter) | Vaccinia virus Venus reporter expression, fluorescence | Potency, µM (titrated, usually from 36.5 µM), usual class: inhibitors | 330,000 compounds, 0.46% hits | AID 720580; calls by dose curve; tested in A549 cells; note: nearly all actives have a fitted effect of over 30% in size
HCMV antiviral: human cytomegalovirus inhibition. HFF cells, HCMV-luciferase reporter, 72 h; active compounds read low. activity change, negative = inhibition, % at 57.5 µM. 410,000 compounds, 4.5% hits; in the data active = activity change below about -60%; inconclusive = no clear call, values can overlap the other calls; inactive = above about -39%
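Steps: HFFs plated, 16 h 37C; compounds added; HCMV-luciferase added to MOI 1 PFU/cell; 72 h 37C; OneGlo reagent, 5 min room temperature; luminescence read, normalized to controls.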
FMDV antiviral: foot and mouth disease virus antiviral activity; 410,000 compounds, 1.2% hits; FMDV antiviral cell-based qHTS; Potency, µM (doses to about 57.9 µM), actives largely listed as inhibitors; calls by dose curve; tested in HEK293T cells; note: read-out not given here; nearly all actives have a fitted effect of over 45% in size
Vaccinia mCherry: inhibitors of vaccinia virus infection (mCherry reporter signal); AID 720579; 310,000 compounds, 0.63% hits; Potency, µM (titrated, usually from 36.5 µM), usual class: inhibitors; Vaccinia virus mCherry reporter infection, fluorescence; calls by dose curve; tested in A549 cells; note: nearly all actives have a fitted effect of over 35% in size
Giardia FBPA inh: inhibitors of Giardia lamblia fructose-1,6-bisphosphate aldolase | A8B2U2 | purified Giardia FBPA | Potency, µM (top dose mostly 59.6 µM), most hits filed as inhibitors | 290,000 compounds, 0.71% hits | AID 2451; note: nearly all actives have a fitted effect of over 55% in size
Target sequence (A8B2U2 whole entry, looked up): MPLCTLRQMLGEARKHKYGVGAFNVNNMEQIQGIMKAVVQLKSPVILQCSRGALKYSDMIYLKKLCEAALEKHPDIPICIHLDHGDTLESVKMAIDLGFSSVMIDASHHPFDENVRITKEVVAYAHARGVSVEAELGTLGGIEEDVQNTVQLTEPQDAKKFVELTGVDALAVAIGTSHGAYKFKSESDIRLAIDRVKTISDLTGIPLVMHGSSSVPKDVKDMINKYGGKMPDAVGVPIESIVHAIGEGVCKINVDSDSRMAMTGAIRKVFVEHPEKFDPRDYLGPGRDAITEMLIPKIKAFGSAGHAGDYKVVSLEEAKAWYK
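Giardia FBPA (40 nM reagent) was preincubated 10 min at RT with compound (up to 57.5 uM final), then substrate plus GAPDH/TPI/NAD/arsenate coupling system with diaphorase/resazurin was added; resorufin fluorescence (525/598 nm) was read after 20 min.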
HCV inh: HCV inhibition; Huh7.5.1 HCVcc-Cre infection, luciferase reporter, 44 h; Potency, µM (series often up to 41.8 µM), usual class: inhibitors; 340,000 compounds, 3.4% hits; AID 651820
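Compounds are dispensed onto cells plated 4 h earlier at 1,000 per well, with HCVcc-Cre virus (about 0.5 moi) added next. Following 44 h of culture, luminescent signal is measured for 15 sec after 15 min with substrate at room temperature.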
Hits are given with their value; i = inactive; ? = inconclusive; nt = no result shown. Unless noted, calls come from the whole dose curve; as a rule, active = well fitted curve in the direction sought with a large enough effect; inconclusive = small, poorly fitted or top-dose-only effect, or another doubt; inactive = no such curve, though single readings can be large; an effect the other way counts as inactive or inconclusive.

SMILES | VACV Venus inh | HCMV antiviral | FMDV antiviral | Vaccinia mCherry | Giardia FBPA inh | HCV inh
COc1cccc(NC(=O)CSc2nc3n[nH]c(C)c3c(=N)n2-c2cccc(OC)c2)c1 | ? | i | i | nt | i | 10µM
CCOC(=O)c1nnn(-c2nonc2-n2cccc2)c1C | i | i | i | nt | i | i
O=C(Oc1cc(=O)oc2c1c(=O)n1c3c(cccc23)CC1)c1ccc(F)cc1 | i | i | i | i | i | i
Nc1ccc(/C=C/c2nccc3ccccc23)cc1 | i | nt | nt | i | nt | nt
Cc1ccc(Nc2nc(NCC3CC3)nc3ccsc23)c(C)c1 | ? | -82 | ? | i | nt | nt
CCCn1c(NC(=S)Nc2ccccc2)nc2ccccc21 | ? | i | i | ? | i | i
Cc1ccc(OCc2cc(C(=O)N(CCO)Cc3cccs3)no2)cc1C | i | i | i | i | nt | i
CC1=CC(C)(C)n2c(O)c(N=NC(N)=S)c3c(C)ccc1c32 | ? | i | i | 1.3µM | i | ?
N#C/C(=C/c1ccc(N2CCOCC2)o1)c1nc2ccccc2[nH]1 | i | i | i | nt | ? | i
OCC(Cc1ccccc1)Nc1c2ccccc2nc2ccccc12 (stereo not given) | ? | -63 | ? | i | i | i
O=C(c1cccc(C(F)(F)F)c1)C1CCCN(C(=O)c2cc(C3CC3)[nH]n2)C1 (stereo not given) | nt | -67 | i | nt | i | ?
O=C(/C=C/c1cccc(Br)c1)NC1CCN(Cc2ccccc2)CC1 | i | ? | ? | i | i | ?
CN(C)S(=O)(=O)Oc1cccc(C(=O)Nc2ccc(Cl)c(Cl)c2)c1 | ? | ? | i | ? | i | ?
COc1ccc(-c2cn3nc(N4CCCC(C(=O)Nc5ccc(C)c(C)c5)C4)sc3n2)cc1 (stereo not given) | i | i | i | i | nt | nt
CCOC(=O)c1sc2ncn(CC(=O)Nc3ccc(OC)c(Cl)c3)c(=O)c2c1C | i | i | i | i | nt | nt
Cc1nc2ccccc2n1CC(=O)NCc1ccccc1 | i | -78.9 | ? | ? | i | i
COC(=O)c1cc(OC)c(OC)cc1NC(=O)CN1C(=O)c2ccccc2C1=O | nt | i | i | nt | i | i
COc1ccc(Nc2nc(N)nc(CSC(=S)N3CCCCC3C)n2)cc1 (stereo not given) | ? | -63.5 | i | i | i | ?
COc1ccc(C(O)(CC(C)C)C(CN2CCOCC2)c2ccccc2)cc1 (stereo not given) | ? | -83 | ? | i | i | i
Cc1ccc(C(=O)N/N=C(/CC(=O)c2cccs2)C(F)(F)F)cc1 | i | -86 | i | i | i | i
C/C(=N\Nc1cccc([N+](=O)[O-])c1)c1ccccc1O | i | i | i | i | i | ?
Cc1ccccc1N=C1SC(CC(=O)Nc2ccc3ccccc3c2)C(=O)N1Cc1ccccn1 (stereo not given) | ? | i | ? | i | i | 10µM
CC(C)C(NC(=O)c1ccc2c(c1)OCO2)C(=O)N/N=C/c1cccs1 (stereo not given) | i | i | i | i | i | i
CN(C)S(=O)(=O)c1cccc(C(=O)Nc2cc(Cl)cc(Cl)c2)c1 | i | i | i | i | i | 11.2µM
O=[N+]([O-])c1ccccc1CNC(Cc1ccccc1)c1ccccc1 (stereo not given) | i | i | nt | i | i | i
SMILES | VACV Venus inh | HCMV antiviral | FMDV antiviral | Vaccinia mCherry | Giardia FBPA inh | HCV inh
CC(=O)c1cccc(-c2ccnc3c2CC(C(=O)NCc2ccccc2)O3)c1 (stereo not given) | ? | -86 | i | ? | nt | nt
CC(=O)c1c(C)[nH]c(C(=O)OCCCCN2C(=O)c3ccccc3C2=O)c1C | nt | nt | 12.6µM | nt | i | 10µM
COc1ccc(NS(=O)(=O)c2ccc3oc(SC(C)C(N)=O)nc3c2)cc1 (stereo not given) | ? | nt | i | ? | nt | 10µM
COc1cccc(C(=O)C2CCCN(Cc3cccc(-n4nc(C)cc4C)c3)C2)c1 (stereo not given) | i | i | ? | i | i | 35µM
CC1CC(C)CN(CC(=O)N2CCCc3c2c(=O)oc2ccc(OCc4ccccc4)cc32)C1 (stereo not given) | ? | i | ? | i | i | 11µM
CCOc1ccc(/C=C2\SC(=S)N(CCCC(=O)NCCCN3CCOCC3)C2=O)cc1 | i | -95.0 | 11.2µM | i | i | i
O=C(Nc1ccc(Cl)cc1Cl)[C@@H]1CC=C[C@@H]2CCN(C3CC3)C(=O)[C@@H]21 | i | nt | nt | i | nt | nt
Oc1ccccc1CN1CCCN(Cc2ccccc2O)C1 | nt | i | i | nt | i | 8.9µM
O=C(/C=C/c1ccccc1)c1ccccc1 | i | i | ? | i | i | 10µM
CCOC(=O)CS(=O)(=O)c1ccccc1 | i | i | i | i | i | i
COC(=O)c1c(-c2ccc(OC)cc2)sc2cc3c(cc12)OCO3 | i | i | i | i | nt | 11µM
O=C(OCCOCCN=C1NS(=O)(=O)c2ccccc21)c1ccccc1Br | i | i | i | i | i | i
CC1=C(C(=O)Nc2cccc(Cl)c2)C2(CCCCCC2)OC1=O | i | i | i | i | nt | nt
CCC(=O)Nc1ccc(Cl)c(NC(=O)c2ccccc2OC)c1 | i | -61.7 | i | i | i | i
O=C(CSc1nncn1-c1ccccc1)Nc1cccc(S(=O)(=O)N2CCCCC2)c1 | nt | i | nt | nt | i | i
COc1ccc(S(=O)(=O)N2CCN(C(c3ccccc3)c3ccccc3)CC2)cc1NC(C)=O | nt | i | i | nt | nt | 3.2µM
c1ccc(-c2cnc(-c3ccccn3)nn2)cc1 | i | i | i | i | nt | 0.501µM
c1coc(CNc2nc(N3CCCCC3)nc3ccccc23)c1 | ? | ? | i | i | i | ?
COc1cc2c(NC3CCN(C)CC3)nc(N3CCCN(C)CC3)nc2cc1OCCCN1CCOCC1 | 8.91µM | nt | nt | ? | nt | nt
COc1ccc(S(=O)(=O)N(C)c2ccc(C(=O)Nc3ccccc3C(=O)N3CCOCC3)cc2)cc1OC | i | ? | i | i | nt | i
CC1(C)CC2(CC(c3ccccc3F)c3cc(Cl)c(O)cc3O2)NC(=S)N1 (stereo not given) | i | ? | ? | i | i | ?
CCN(Cc1cnn(C)c1)C(=O)c1cc(COc2ccc3c(c2)CCCC3)on1 | nt | i | i | nt | nt | 22µM
C/C(=N\Nc1cccc([N+](=O)[O-])c1)c1cc(F)ccc1O | nt | i | i | nt | i | 10µM
CC1=Nc2cc(C(=O)NCCCN3CCOCC3)ccc2Sc2c(C)ccc(C)c21 | ? | -68 | i | i | i | ?
S=C(NCc1ccco1)Nc1ccc(Cl)cc1Cl | i | -74 | i | i | i | i
CC1=C(c2ccc(C(C)C)cc2)S(=O)(=O)N=C1N1CCN(c2ccccc2F)CC1 | ? | -61.7 | i | ? | nt | nt
COC(=O)C[C@@H]1C=C[C@H](NC(=O)Nc2ccc(OC)cc2)[C@@H](CO)O1 | i | i | i | i | nt | nt
CC(C)c1ccc(/C=C(\c2nc3ccccc3[nH]2)S(=O)(=O)c2ccccc2)cc1 | 10µM | -101.2 | 10µM | 8.91µM | i | 12.6µM
CC#CC[N+](C)(C)CCCCCCCCCC | i | -65.0 | i | i | i | ?
Cc1nc2ccccn2c1-c1ccnn1S(=O)(=O)c1ccc(F)cc1 | nt | -94 | ? | nt | ? | ?
